Literature values as cited in PubChem BioAssay AID977608.
Among all 4,300 compounds or so, about 4,300 (100%) were called active. Cut-off not given; nearly all actives show IC50 up to about 1400 µM. The set was probably picked from earlier hits. Some of the results follow. Where a SMILES comes first, the peptide text is derived from it. Non-standard residues stand in square brackets, D forms with d. Residues, ends and D or L forms follow the SMILES beside them. [ ]: non-standard residue; d: D form. Orn(CH(NH2)2) = NC(N)NCCC[C@H](N)C(=O)O

Assay: literature IC50 values for PDB complexes, PDB-derived complexes (AID 977608)
Conditions: PDB protein-ligand complexes

## O=C(NCc1ccc(S(=O)(=O)c2cccc(C(F)(F)F)c2)cc1)c1cnc2[nH]ncc2c1
protein: Nicotinamide phosphoribosyltransferase NAMPT, PDB entry 4o13
  IC50: 15 nM (active)

## O=C(NCc1ccc(S(=O)(=O)c2cc(F)cc(F)c2)cc1)c1ccc2n(cc[n+]2[C@@H]2O[C@H](CO[P+](O)(O)O)[C@@H](O)[C@H]2O)c1
protein: Human Nicotinamide Phosphoribosyltransferase, PDB entry 4l4l
  IC50: 5 nM (active)

## O=C(NCc1ccc(S(=O)(=O)c2cccc(C(F)(F)F)c2)cc1)c1cnc2c(cnn2[C@@H]2O[C@H](CO[P+](O)(O)O)[C@@H](O)[C@H]2O)c1
protein: Nicotinamide phosphoribosyltransferase, PDB entry 4m6q
  IC50: 6.1 nM (active)

## c1cc(Nc2ncnn3cc(-c4cn[nH]c4)cc23)ccn1
protein: Mitogen-activated protein kinase kinase kinase kinase 4 MAP4K4, PDB entry 4u45
  IC50: 10 nM (active)

## COc1ccc(-c2nc3ncc(Br)c(NCCCNC(=O)C4(CN)C=C4)c3[nH]2)cc1
protein: Cyclin-dependent kinase 2, PDB entry 3uli
  IC50: 70 nM (active)

## CC[C@H](C)[C@H](NC(=O)[C@@H](NC(=O)[C@@H]1CCCN1C(=O)[C@H](Cc1cnc[nH]1)NC(=O)[C@@H](N)CO)[C@@H](C)O)C(=O)N[C@@H](CC(C)C)C(=O)N[C@@H](Cc1ccc(O)cc1)C(=O)N[C@H](C(=O)N[C@@H](CC(C)C)C(=O)N[C@@H](CC(C)C)C(=O)N[C@@H](CO)C(=O)O)[C@@H](C)O (H-SHPTILYTLLS-OH)
protein: mouse liver receptor homolog1(LRH-1, NR5A2), PDB entry 1zh7
  IC50: 500 nM (active)

## CC(C)C[C@H](NC(=O)[C@@H](N)CO)C(=O)N[C@@H](Cc1ccccc1)C(=O)N[C@@H](Cc1cnc[nH]1)C(=O)N[C@H](CN[C@@H](Cc1ccc(O)cc1)C(=O)N[C@H](C(=O)N1CCC[C@H]1C(=O)O)[C@@H](C)O)Cc1ccccc1
protein: Endothiapepsin, PDB entry 4lp9
  IC50: 620 nM (active)

## NCCCNC(=O)c1[nH]nc2c1ccc1[nH]nc(Nc3cccc(F)c3)c12
protein: MATERNAL EMBRYONIC LEUCINE ZIPPER KINASE, PDB entry 4bkz
  IC50: 27 nM (active)

## CNC(=O)c1ccccc1Nc1ncnc(Nc2cc(OC)c(OC)c(OC)c2)n1
protein: Focal Adhesion Kinase catalytic domain, PDB entry 4c7t
  IC50: 400 nM (active)

## CC(=O)N[C@@H](Cc1cc(F)cc(F)c1)[C@H](O)CN[C@H]1C[C@H](C2CC2)Oc2ccc(CC(C)(C)C)cc21
protein: Beta-secretase 1, PDB entry 3qi1
  IC50: 22 nM (active)

## Cn1c2c(c(-c3cccc(Cl)c3)cc1=O)C=C([C@](N)(c1ccc(Cl)cc1)[C@H]1CNC=[N+]1C)CC2
protein: CaaX farnesyltransferase alpha subunit Ram2, PDB entry 4lng
  IC50: 2400 nM (active)

## C[C@H](CO)Nc1nc(Nc2ccc(S(N)(=O)=O)cc2)ncc1Br
protein: CYCLIN-DEPENDENT KINASE 2, PDB entry 4bgh
  IC50: 4 nM (active)

## CC(=O)Nc1cc(-c2sc(C3CCN(C4CC4)CC3)nc2-c2cccc(NS(=O)(=O)c3cc(F)ccc3F)c2F)ccn1
protein: B-Raf Kinase V600E mutant, PDB entry 4cqe
  IC50: 3.7 nM (active)

## CC(C)(C)c1nc2c3c(c4cc(F)ccc4c2[nH]1)C(=O)N=CC3
protein: Tyrosine-protein kinase JAK3, PDB entry 3lxl
  IC50: 5 nM (active)

## c1cc2c(cc1Nc1ccc3nnnn3n1)CCC2
protein: 3-OXOACYL-[ACYL-CARRIER-PROTEIN] REDUCTASE FABG, PDB entry 4bo7
  IC50: 100 nM (active)

## NC1CCC(Nc2nc3c(c(Nc4cccc(C(F)(F)F)c4)n2)C(=O)N=CC3)CC1 (centres undefined)
protein: Serine/threonine-protein kinase pim-1, PDB entry 4jx7
  IC50: 123 nM (active)

## Nc1ncnc2ccc(-c3ccnc(F)c3)nc12
protein: Mitogen-activated protein kinase kinase kinase kinase 4 MAP4K4, PDB entry 4obp
  IC50: 17 nM (active)

## CC[C@H](C)[C@H](NC(=O)[C@H](CCCCN)NC(=O)[C@H](Cc1cnc[nH]1)NC(=O)[C@@H](N)CCCNC(N)N)C(=O)N[C@@H](CC(C)C)C(=O)N[C@@H](Cc1cnc[nH]1)C(=O)N[C@@H](CCCNC(N)N)C(=O)N[C@@H](CC(C)C)C(=O)N[C@@H](CC(C)C)C(=O)N[C@@H](CCC(N)=O)C(=O)N[C@@H](CCC(=O)O)C(=O)O (H-[Orn(CH(NH2)2)]HKILH[Orn(CH(NH2)2)]LLQE-OH)
protein: Peroxisome proliferator-activated receptor gamma, PDB entry 4fgy
  IC50: 500 nM (active)

## CCC[C@H](NC(=O)[C@H](CCCCN)NC(=O)[C@H](CCCN=C(N)N)NC(=O)[C@@H](NC(=O)[C@H](Cc1cnc[nH]1)NC(=O)[C@H](C)NC(=O)[C@H](CCC(N)=O)NC(=O)[C@@H](NC(=O)[C@H](CCCN=C(N)N)NC(=O)[C@H](CC(C)C)NC(=O)[C@H](CC(C)C)NC(=O)[C@H](CO)NC(=O)CN1C/C=C/CCC(=O)N[C@@H](CC(N)=O)C(=O)N[C@@H]([C@@H](C)CC)C1=O)C(C)C)[C@@H](C)CC)C(=O)N[C@@H](CCSC)C(=O)N[C@H](C(=O)O)C(C)C
protein: Myosin A tail domain interacting protein, MTIP from Plasmodium falciparum, PDB entry 4mzl
  IC50: 2400 nM (active)

## H-HKKLLQLLTCSS-OH
protein: DHT-bound androgen receptor LBD, PDB entry 3l3x
  IC50: 710 nM (active)

## CC[C@H](C)[C@H](NC(=O)[C@@H](NC(=O)[C@H](CCC(=O)O)NC(=O)[C@H](CCSC)NC(=O)[C@H](CC(C)C)NC(=O)[C@H](CCCCN)NC(=O)[C@H](CCCNC(N)N)NC(=O)[C@H](CC(N)=O)NC(=O)[C@H](CO)NC(=O)[C@H](Cc1cnc[nH]1)NC(=O)[C@H](C)N)[C@@H](C)CC)C(N)=O (H-AHSN[Orn(CH(NH2)2)]KLMEII-NH2)
protein: human corticotropin releasing factor receptor type 1 (CRFR1), PDB entry 3eht
  IC50: 6800 nM (active)

## CC[C@H](C)[C@H](NC(=O)[C@H](Cc1cnc[nH]1)NC(=O)[C@H](C)NC(=O)[C@H](CCC(N)=O)NC(=O)[C@@H](NC(=O)[C@H](CCCNC(N)N)NC(=O)[C@H](CCSC)NC(=O)[C@H](CC(C)C)NC(=O)[C@H](CO)NC(C)=O)C(C)C)C(=O)N[C@@H](CCCNC(N)N)C(=O)N[C@@H](CCCCN)C(=O)N[C@@H](CCCNC(N)N)C(=O)N[C@@H](CCSC)C(N)=O (Ac-SLM[Orn(CH(NH2)2)]VQAHI[Orn(CH(NH2)2)]K[Orn(CH(NH2)2)]M-NH2)
protein: Myosin A Tail Interacting Protein, PDB entry 2auc
  IC50: 84000 nM (active)

## CC(=O)c1cnc2ccc(-c3cc(Cl)c(O)c(Cl)c3)nc2c1NC1CCC(CN(C)C)CC1 (centres undefined)
protein: Murine protein serine/threonine kinase 38 (MPK38), PDB entry 4cqg
  IC50: 0.41 nM (active)

## O=C(O)c1ccc(/C=N/N=C2c3ccccc3-c3ccccc32)cc1
protein: Casein kinase II subunit alpha CK2A1, PDB entry 4rlk
  IC50: 9500 nM (active)
protein: Casein kinase II subunit alpha CK2A1, PDB entry 4rll
  IC50: 9500 nM (active)

## Cc1cc(-c2ccccc2)n2nc(N)nc2n1
protein: Bromodomain-containing protein 4, PDB entry 4meq
  IC50: 250000 nM (active)

## COc1ccc(-c2ccc(C(=O)N[C@H](CO)C(C)(C)C)cc2C(=O)O)c(C(=O)Nc2ccc(C(N)N)cc2)n1
protein: Factor VIIa (Heavy Chain), PDB entry 4jzd
  IC50: 5 nM (active)

## Cn1cc(-c2ccc(=O)n(C)c2)c(COc2ccc(-c3ccc4ccccc4n3)cc2)n1
protein: cAMP and cAMP-inhibited cGMP 3',5'-cyclic phosphodiesterase 10A PDE10A, PDB entry 4wn1
  IC50: 5.1 nM (active)

## COc1ccc(-n2c(SCCCN3C(=O)c4cccc5cccc(c45)C3=O)nnc2-c2ccncc2)cc1
protein: TANKYRASE-2, PDB entry 4bfp
  IC50: 15 nM (active)
